Our source for the composite z-score and z-score values is PubChem BioAssay.

A short description of experiment [1]: compounds binding Alexa647 anti-His antibody – biochemical, small-molecule microarray, 635 nm fluorescence, artefact control for SMM control protein annotation, primary screen (AID 1128).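 Also: score merges feature fluorescence with signal-to-noise for each printed compound spot.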 Conditions: higher = more signal.
The test system of experiment [2] is Human papillomavirus type 1a E7 protein (residues 1-88). Kind of experiment: HPV1a E7 small-molecule binders, primary screen, biochemical, small-molecule microarray, residues 1-88, 635 nm (AID 1129). Conditions: small-molecule microarray binding, fluorescence 635 nm; higher = more signal.
In experiment [3] the target is Focal adhesion kinase 1 (Homo sapiens) (UniProt Q05397). Briefly: PTK2 protein binding on printed compound slides – biochemical, small-molecule microarray, 635/667 nm fluorescence, BSA, DTT, primary screen (AID 1130).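 Also: composite of spot emission at 667 nm and signal to noise over triplicate slides.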 Conditions: 635 nm fluorescence, higher = more signal.
Focal adhesion kinase 1 (Homo sapiens), sequence (Q05397 whole entry, looked up): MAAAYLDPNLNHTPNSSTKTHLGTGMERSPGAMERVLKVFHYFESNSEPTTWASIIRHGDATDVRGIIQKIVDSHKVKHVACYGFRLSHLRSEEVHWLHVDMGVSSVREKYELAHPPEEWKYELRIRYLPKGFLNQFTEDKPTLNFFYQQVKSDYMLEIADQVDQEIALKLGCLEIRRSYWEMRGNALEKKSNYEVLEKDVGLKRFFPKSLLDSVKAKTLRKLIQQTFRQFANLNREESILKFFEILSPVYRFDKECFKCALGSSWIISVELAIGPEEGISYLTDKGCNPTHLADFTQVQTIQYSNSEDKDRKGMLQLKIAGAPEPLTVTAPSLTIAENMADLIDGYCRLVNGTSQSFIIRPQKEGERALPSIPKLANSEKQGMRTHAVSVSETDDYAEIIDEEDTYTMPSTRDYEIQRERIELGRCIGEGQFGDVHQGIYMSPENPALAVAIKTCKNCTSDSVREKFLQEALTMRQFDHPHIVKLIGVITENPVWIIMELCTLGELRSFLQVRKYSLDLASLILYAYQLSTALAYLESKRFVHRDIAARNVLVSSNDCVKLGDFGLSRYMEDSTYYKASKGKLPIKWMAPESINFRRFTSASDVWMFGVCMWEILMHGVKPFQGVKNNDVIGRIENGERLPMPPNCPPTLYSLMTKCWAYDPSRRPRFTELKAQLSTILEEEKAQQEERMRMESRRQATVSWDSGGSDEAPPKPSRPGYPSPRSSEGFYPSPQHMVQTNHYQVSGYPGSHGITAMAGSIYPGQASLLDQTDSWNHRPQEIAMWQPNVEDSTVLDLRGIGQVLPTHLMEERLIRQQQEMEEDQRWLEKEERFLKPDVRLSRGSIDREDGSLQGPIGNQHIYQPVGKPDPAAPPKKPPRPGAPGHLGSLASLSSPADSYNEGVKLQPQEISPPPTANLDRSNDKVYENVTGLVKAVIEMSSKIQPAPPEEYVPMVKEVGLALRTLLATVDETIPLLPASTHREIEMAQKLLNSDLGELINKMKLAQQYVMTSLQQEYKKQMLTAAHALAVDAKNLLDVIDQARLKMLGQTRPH
Experiment [4] deals with Fibrinogen (Alexa647-labelled). Briefly: Alexa647-fibrinogen binding to printed small molecules – biochemical, small-molecule microarray, 635/667 nm fluorescence, artefact control for SMM control-protein annotation, profiling panel (AID 1131).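 Also: z-score merges 667 nm fluorescence with per-spot signal-to-noise over triplicate slides.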 Conditions: fibrinogen-A647 binding fluorescence, higher = more signal.
The target of experiment [5] is Follistatin (Homo sapiens) (UniProt P19883). Kind of experiment: FST protein binding to printed compounds – biochemical, small-molecule microarray, 635/667 nm fluorescence, primary screen (AID 1132). Conditions: 635 nm fluorescence, higher = more signal.
Follistatin (Homo sapiens), sequence (P19883 whole entry, looked up): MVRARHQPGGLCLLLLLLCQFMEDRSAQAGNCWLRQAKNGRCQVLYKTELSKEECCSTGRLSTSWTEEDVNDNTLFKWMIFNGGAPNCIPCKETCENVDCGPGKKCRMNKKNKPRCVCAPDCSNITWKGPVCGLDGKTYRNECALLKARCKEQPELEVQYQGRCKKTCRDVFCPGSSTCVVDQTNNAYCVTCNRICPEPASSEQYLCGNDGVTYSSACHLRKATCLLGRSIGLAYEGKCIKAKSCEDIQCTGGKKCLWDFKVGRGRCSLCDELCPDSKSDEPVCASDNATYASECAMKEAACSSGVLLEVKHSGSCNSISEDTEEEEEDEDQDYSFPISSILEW
The target in experiment [6] is Fibroblast growth factor 2 (Homo sapiens) (UniProt P09038). Kind of experiment: basic fibroblast growth factor binding to printed compounds – biochemical, small-molecule microarray, 635/667 nm fluorescence, primary screen (AID 1133). Conditions: FGF2, fluorescence 635/667, higher = more signal.
Fibroblast growth factor 2 (Homo sapiens), sequence (P09038 whole entry, looked up): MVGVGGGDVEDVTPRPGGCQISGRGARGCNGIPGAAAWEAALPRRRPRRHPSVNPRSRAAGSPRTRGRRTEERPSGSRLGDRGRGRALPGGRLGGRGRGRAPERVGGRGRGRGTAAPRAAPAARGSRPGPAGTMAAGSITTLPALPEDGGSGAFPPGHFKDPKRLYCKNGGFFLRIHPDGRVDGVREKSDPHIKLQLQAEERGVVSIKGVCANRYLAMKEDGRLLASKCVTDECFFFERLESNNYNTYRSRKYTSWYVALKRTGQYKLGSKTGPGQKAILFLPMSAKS
The nature of experiment [7]: JC-1 mitochondrial potential readout, lung cancer cells – cell-based, A549, JC-1 fluorescence, basal, 24 h, 100 nL, profiling panel (AID 1138).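 Also: A549 lung adenocarcinoma cells under basal conditions with no added stimulus; test concentration not given here.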 Conditions: higher = more signal.
The subject of the next experiment is Lefty1. Kind of experiment: Lefty1 protein binding to printed compounds – biochemical, small-molecule microarray, 635/667 nm fluorescence, primary screen (AID 1139). Conditions: fluorescence 635/667, higher = more signal.
Experiment [8] relates to wheat germ agglutinin (Triticum aestivum), Alexa647-labelled. Briefly: Alexa647-WGA lectin binding to printed small molecules – biochemical, small-molecule microarray, 635/667 nm fluorescence, artefact control for SMM control-protein annotation, profiling panel (AID 1140).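 Also: score merges 667 nm feature emission with signal to noise over triplicate slides.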 Conditions: WGA-A647 binding, 635 nm fluorescence, higher = more signal.
Experiment [9] concerns the target Luciferin 4-monooxygenase (Photinus pyralis) (UniProt P08659). Kind of experiment: inhibition of purified Photinus pyralis luciferase – biochemical, luminescence, purified enzyme, 2006 set, primary screen (AID 1141).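 Also: cell-free assay with purified firefly luciferase at 100 ng per well in PBS; test concentration not given here.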 Conditions: purified firefly luciferase, SteadyGlo luminescence, 30 min; higher = more signal, called active from +8 up or from −8 down.
For experiment [10], the system named is Wnt5a (protein binding on small-molecule microarray). Briefly: small molecules binding Wnt5a protein – biophysical, small-molecule microarray, 635/667 nm fluorescence, primary screen (AID 1142).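 Also: fluorescence read at 667 nm with signal to noise per printed feature.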 Conditions: 635 nm fluorescence, higher = more signal.
Experiment [11] in a line: ATP-based viability of Huh7 replicon cells – cell-based, CellTiter-Glo luminescence, basal, 48 h, cytotoxicity control for HCV replication inhibitor project, primary screen (AID 1143).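 Also: Huh7 hepatoma cells carrying a hepatitis C replication reporter with no stimulus; test concentration not given here.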 Conditions: higher = more signal, called active from +8 up or from −8 down.
Experiment [12] in a line: Pseudomonas biofilm growth suppression – PAO1 strain, BacTiter-Glo luminescence, LB-PBS, primary screen (AID 1144). Conditions: P. aeruginosa PAO1 biofilm, 12 h, higher = more signal.
Experiment [13] can be described thus: basal CRE-LacZ reporter activity in PC12 – cell-based, unstimulated, primary screen (AID 1145). Conditions: no forskolin, luminescence, 4.5 h, higher = more signal, called active from +8 up or from −8 down.
Experiment [14] is described as follows: forskolin-driven CRE-LacZ activity in PC12 – cell-based, CRE-LacZ reporter, forskolin-stimulated, primary screen (AID 1146).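 Also: PC12 cells with 6xCRE LacZ reporter stimulated by forskolin 10 µM; beta-galactosidase reporter signal reflecting CREB driven transcription.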 Conditions: luminescence, 4.5 h, higher = more signal, called active from +8 up or from −8 down.
Experiment [15] addresses Streptavidin (Streptomyces avidinii) (UniProt P22629). Briefly: compounds binding control protein streptavidin – biophysical, small-molecule microarray, 635/667 nm fluorescence, artefact control for SMM compound annotation, primary screen (AID 1147).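 Also: signal reflects streptavidin binding to arrayed compounds as a control protein.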 Conditions: higher = more signal.
Experiment [16] can be described thus: probe aInhba binding on compound microarray – biochemical, small-molecule microarray, 635/667 nm fluorescence, primary screen (AID 1148).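 Also: score merges 667nm spot fluorescence with signal-to-noise for antibody binding to printed compounds.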 Conditions: higher = more signal.
The target of experiment [17] is Torsin-1A (Homo sapiens) (UniProt O14656). Briefly: TOR1A wild-type binding on microarray – cell lysate, small-molecule microarray, lysate, 635/667 nm, primary screen (AID 1149). Conditions: COS7 hTOR1A-WT lysate, 635 nm fluorescence, higher = more signal.
Torsin-1A (Homo sapiens), sequence (O14656 whole entry, looked up): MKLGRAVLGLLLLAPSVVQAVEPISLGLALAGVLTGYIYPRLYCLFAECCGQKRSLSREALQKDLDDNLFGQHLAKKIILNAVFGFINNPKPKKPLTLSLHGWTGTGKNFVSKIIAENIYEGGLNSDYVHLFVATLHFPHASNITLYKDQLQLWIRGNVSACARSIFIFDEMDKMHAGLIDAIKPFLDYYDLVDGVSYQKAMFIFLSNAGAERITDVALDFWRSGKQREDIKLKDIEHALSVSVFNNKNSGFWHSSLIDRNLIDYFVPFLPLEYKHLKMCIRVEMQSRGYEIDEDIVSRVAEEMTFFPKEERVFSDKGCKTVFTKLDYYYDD
Experiment [18] has the same target. Briefly: torsin A mutant lysate binding on microarrays – cell lysate, small-molecule microarray, COS7 lysate, 635/667 nm fluorescence, primary screen (AID 1150).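 Also: score pools 667 nm emission and signal to noise measuring lysate protein binding.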 Conditions: COS7 hTOR1A mutant lysate, 635 nm fluorescence, higher = more signal.
Experiment [19] concerns Sonic hedgehog protein (Shh). Kind of experiment: Sonic hedgehog microarray binding compounds – biochemical, small-molecule microarray, 635/667 nm fluorescence, primary screen (AID 1151).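 Also: Shh protein binding to compounds spotted on small-molecule microarray slides; score combines spot fluorescence intensity with signal-to-noise across triplicate slides.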 Conditions: 635 nm fluorescence, higher = more signal.

“And” between values parts separate entries of the source, which are not always exact repeats. Identical values can stand only once. The source made the active and inactive calls. Unless noted, no rule for the calls is given here.

Streptavidin (Streptomyces avidinii), sequence (P22629 whole entry, looked up): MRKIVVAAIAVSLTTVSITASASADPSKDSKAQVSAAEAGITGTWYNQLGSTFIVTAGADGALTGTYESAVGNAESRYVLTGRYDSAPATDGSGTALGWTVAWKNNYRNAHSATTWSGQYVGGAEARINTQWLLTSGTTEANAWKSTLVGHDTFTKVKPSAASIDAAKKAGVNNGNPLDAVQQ
Luciferin 4-monooxygenase (Photinus pyralis), sequence (P08659 whole entry, looked up): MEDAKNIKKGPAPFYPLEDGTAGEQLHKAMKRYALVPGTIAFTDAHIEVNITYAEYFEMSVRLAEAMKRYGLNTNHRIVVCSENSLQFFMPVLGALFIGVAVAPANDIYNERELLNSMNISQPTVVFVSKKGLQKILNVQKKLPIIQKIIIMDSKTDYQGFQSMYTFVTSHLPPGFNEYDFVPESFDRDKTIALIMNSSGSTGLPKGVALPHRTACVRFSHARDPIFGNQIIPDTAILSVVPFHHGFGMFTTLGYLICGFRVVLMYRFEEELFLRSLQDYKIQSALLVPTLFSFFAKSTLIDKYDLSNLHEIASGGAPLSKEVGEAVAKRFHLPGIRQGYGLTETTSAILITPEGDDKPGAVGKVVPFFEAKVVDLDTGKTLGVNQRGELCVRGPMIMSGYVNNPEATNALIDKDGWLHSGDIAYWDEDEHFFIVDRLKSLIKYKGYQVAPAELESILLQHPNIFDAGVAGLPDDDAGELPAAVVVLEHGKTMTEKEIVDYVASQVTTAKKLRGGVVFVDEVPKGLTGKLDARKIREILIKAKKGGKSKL

`CO[C@H]1COC(=O)[C@H](C)NC(=O)CC=C[C@@H](C)[C@H](OC)COC(=O)CC=C[C@@H]1C`: the composite z-score was -0.284 in [1]; -1.4 in experiment [2]; -0.348 in experiment [3]; -1.86 in experiment [4]; 1.28 in [5]; 1.71 in experiment [6]. Also, the composite z-score with Lefty1 is 1.62; in experiment [8], -0.655; in experiment [10], 0.155; in [15], 0.14; in experiment [16], -0.237; with Torsin-1A (Homo sapiens) [17], 1.85. Also, the composite z-score in the experiment with Torsin-1A (Homo sapiens) [18] came to 1.81; in experiment [19], 1.62. Further, the z-score was 0.106 in [7]; -0.885 (inactive) in [9]; 0.0447 (inactive) in experiment [11]; -0.506 (inactive) in [12]; 1.51 (inactive) in experiment [13]; -0.41 (inactive) in [14].
Consider `CCOC(=O)CCN1C(=O)[C@H]2[C@H]3[C@H](O)[C@H](O)CC(=NNC(=O)OCC)[C@@H]3CC[C@H]2C1=O`, for which the composite z-score in experiment [1] is -0.23; in [2] it was 0.364; in experiment [3], 0.366; in experiment [4], 0.384; in experiment [5], -0.124; in experiment [6] it was 0.447. For the same molecule, the composite z-score with Lefty1 was -0.0407; in experiment [8] it was -0.368; in [10] it was 0.201; in experiment [15], -0.283; in experiment [16] it was -0.0791; in the experiment with Torsin-1A (Homo sapiens) [17], 0.274. The figures for the composite z-score (with Torsin-1A (Homo sapiens) [18]; in experiment [19]) were 0.608 and 0.188, respectively. For the same molecule, the z-score in experiment [7] is 0.167; in experiment [9], 0.406 (inactive); in experiment [11], 0.0243 (inactive); in experiment [12], -0.129 (inactive); in experiment [13] it was 0.796 (inactive); in experiment [14] it was 0.261 (inactive).
With `C=CCN(Cc1ccccc1)C(=O)C1N(c2ccc(CCO)cc2)C(=O)C2C(C(=O)O)C3C=CC21O3` (stereo not given), the composite z-score is -1.33 and -0.796 in experiment [1]; -1.49 and -1.7 in [2]; 0.0389 and -0.704 in experiment [3]; -0.944 and -1.58 in [4]; -2 and -2.08 in [5]; -2.32 and -2.92 in [6]. Also, the composite z-score was -2.53 and -1.55 in the experiment on Lefty1; -0.0866 and 1.16 in [8]; -0.588 and -0.549 in experiment [10]; -1.49 and -1.35 in experiment [15]; -0.273 and -0.206 in experiment [16]; -2.02 and -4.14 with Torsin-1A (Homo sapiens) [17]. Also, the composite z-score was -3.2 and -2.45 with Torsin-1A (Homo sapiens) [18]; -1.7 and -1.87 in [19]. The z-score in experiment [7] was -0.571 and -0.775; in experiment [9] it was -0.927 (inactive) and -0.283 (inactive); in experiment [11], 0.012 (inactive) and -0.668 (inactive); in experiment [12], -0.231 (inactive) and -1.01 (inactive); in experiment [13] it was 0.195 (inactive) and -0.899 (inactive); in [14], 0.892 (inactive) and -0.29 (inactive).
Regarding `C=CCN(CCCCC)C(=O)C1N(CCOCCO)C(=O)C2C(C(=O)O)C3C=CC21O3` (stereo not given), the composite z-score in [1] is -0.749 and -1.54; in [2], -1.08 and -0.838; in [3], -0.527 and -1.09; in [4], -1.97 and -0.97; in experiment [5], -0.98 and -2.75; in experiment [6], -2.29 and -2.04. The composite z-score with Lefty1 is -1.41 and -1.91; in experiment [8] it was -1.19 and -2.06; in experiment [10], -1.49 and -0.76; in experiment [15], -1.6 and -1.66; in experiment [16], -0.278 and -0.3; in the experiment with Torsin-1A (Homo sapiens) [17], -2.98 and -2.79. The composite z-score is -0.411 and -1.26 in the experiment with Torsin-1A (Homo sapiens) [18]; -1.44 and -0.292 in [19]. Moreover, the z-score was 0.586 and -0.536 in experiment [7]; 0.171 (inactive) and 0.472 (inactive) in [9]; 0.41 (inactive) and -0.417 (inactive) in experiment [11]; 1.73 (inactive) and 1.24 (inactive) in experiment [12]; 0.866 (inactive) and 0.601 (inactive) in experiment [13]; 0.17 (inactive) and -0.469 (inactive) in experiment [14].
